Here are results for 40 compounds from PubChem BioAssay (NCATS).

Results filed as inconclusive are left out. Activity calls are given as the source filed them. The call rests on the fitted dose curve; in most records, active means well fitted inhibition curve with a large enough effect; inconclusive means small, poorly fitted or top-dose-only effect, or effect the other way; inactive means no such curve, though single readings can be large or run the other way.
Potency means the concentration at half of the fitted maximal effect.

The nature of this assay: High Content Imaging Cell-Based qHTS for Inhibitors of the mTORC1 Signaling Pathway in MEF Cells (AID 2667).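 On activity change, negative = inhibition: Tsc2-/- p53-/- MEFs stably re-expressing wild-type Tsc2 exposed 24 h.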 As to conditions: series mostly up to 38.3 µM; activity change, negative = inhibition: at the top concentration. An excerpt: NIH Molecular Libraries Probe Production Centers Network [MLPCN]
NIH Chemical Genomics Center [NCGC]
Assay Submitter (PI): Blenis, John; Hoffman, Greg; Harvard University
NCGC Assay Overview: The mammalian target of rapamycin (mTOR) is an intracellular serine/threonine kinase Aberrant regulation of mTOR signaling plays a causative role in a number of human diseases, including cancer, benign tumors such as lymphangioleiomyomatosis (LAM) and Tuberous Sclerosis Complex (TSC), and metabolic diseases such as diabetes and obesity. This project aims to identify inhibitors of ribosomal protein S6 (rpS6) phosphorylation. The phosphorylation of rpS6 is a key event downstream of mTOR activation. The assay uses a phospho-specific antibody of phospho-rpS6 to detect inhibitors of mTOR activation. Mutations in the Tsc1 and Tsc2 genes are the underlying genetic lesions responsible for TSC, causing constitutive activation of the mTORC1 pathway and leading to profound effects on cell metabolism. Aberrant metabolism in cancer has recently received significant attention as a target to develop therapeutic agents in the treatment of cancer.1 As Tsc2-/- cells have lost the ability to respond to energy and growth factor deprivation, these cells are unable to properly down regulate cellular biosynthetic processes in response to metabolic stress, and are thus extremely sensitive to glucose deprivation-induced death.2 A central goal of this project is to explore the unique cell survival and metabolic properties of cells with Tsc1 or Tsc2 by screening for compounds that selectively target the Tsc2-/- MEFs by screening both Tsc2-/- and WT MEF cell lines. We hope to better understand these aspects of TSC physiology in order to exploit them for therapeutic benefit.
NCGC IN Cell Assay Protocol:
For quantitative high throughput analysis of mTORC1 signaling, we developed a cell-based assay for immuno-fluorescence based detection of rpS6 phosphorylation on the Acumen Explorer that will be used a platform for the primary small molecule screen. Mouse embryonic fibroblasts (MEFs) are cultured in 1536-well plates using DMEM + 10% FBS. Twenty-four hrs after plating, test compounds (solubilized in DMSO) are delivered and incubated with the cells for 24 hrs at 37 degree Celsius. Following the incubation, media with compound is aspirated and the cells are fixed in 4% paraformaldehyde (PFA) containing PBS + 0.2% TX-100. Next, PFA is aspirated, cells are washed two times with PBS plus 0.2% TX-100 and the cells are blocked for 1 hr at room temperature (blocking buffer: LiCOR Blocking Buffer plus 0.2% TX-100). This is followed by aspiration and staining with Alexa-488 conjugated-phospho-rpS6 Ser235/236 antibody for 2 hours at room temperature (Cell Signaling Technology # 4803, 1:50 dilution in blocking buffer). Cells are washed two times with PBS plus 0.2% TX-100, and stained with 10 uM propidium iodide (PI) for 20-25 minutes for cell number measurement (1:500 dilution of Hoescht staining is also added for IN Cell imaging). Active wells which are selected (based on Acumen results) are imaged on the IN Cell 1000 (GE Healthcare) using the D360/40X and HQ480/40X excitation filters for the Hoechst and Alexa-488 cytoplasmic stains, respectively. The fluorescence emission filters used were HQ460/40M and HQ535/50M for the Hoechst and Alexa-488 cytoplasmic stains, respectively. The normalized phospho-S6 staining is calculated as the ratio of […] for the single concentration rapamycin control ([…] nM) and DMSO columns. […] Inhibition of the pathway is defined based on the normalized phospho-S6 intensity in rapamycin treated cells. Each treatment is reported as the % positive cells in the well, where thresholds are defined by selecting wells with the highest and lowest signal and differentiating between the % non-active and % active populations. […]
`Cc1ccc(S(=O)(=O)/C=C/C#N)cc1`: the “activity change, negative = inhibition” value was -100% (inactive).

As for `CN1CCc2cccc3c2C1Cc1ccc(O)c(O)c1-3` (stereo not given), the “activity change, negative = inhibition” value was -100% (inactive). As to `Nc1nc(SCc2ccc([N+](=O)[O-])cc2)c2ncn([C@@H]3O[C@H](CO)[C@@H](O)[C@H]3O)c2n1`, the “activity change, negative = inhibition” value was -100% (inactive). The same measure, in the same setting: with `Ic1ccc(N2CCN(Cc3c[nH]c4ncccc34)CC2)cc1` the figure was -100% (inactive); with `OC[C@H]1O[C@@H](n2cnc3c(NC4CCCC4)ncnc32)[C@H](O)[C@@H]1O`, -100% (inactive); with `CCCCCCCCCCCCCCCCCC(=O)NCC(COP(=O)([O-])OCC[N+](C)(C)C)OCC` (stereo not given), -100% (inactive).

Regarding `COc1ccc(NC(=O)/C=C/c2ccc(Cl)cc2)cc1`, the “activity change, negative = inhibition” value was -100% (inactive). On the same count and under the same terms, the value for `CCCn1c(=O)c2[nH]c(-c3ccc(OCC(=O)NCCN)cc3)nc2n(CCC)c1=O` was -100% (inactive); that for `CCCCN1CCC(n2c(=O)[nH]c3ccccc32)CC1` was -100% (inactive); that for `CCN1/C(=C/C(C)=O)Sc2ccc(OC)cc21` was -100% (inactive). On the same count and under the same terms, with `O=C(Nc1ccccc1)c1cc([N+](=O)[O-])ccc1Cl` the figure was -100% (inactive); with `Cc1ccc(C(=O)O[C@H](C(=O)O)[C@@H](OC(=O)c2ccc(C)cc2)C(=O)O)cc1` (tested in a mixture with another compound), -100% (inactive); with `Brc1c(Br)c(Br)c2n[nH]nc2c1Br`, -100% (inactive). The same measure, in the same setting: the value for `COc1cc2c(CCNC(C)=O)c[nH]c2cc1Cl` was -100% (inactive); that for `CNc1ncnc2c1ncn2[C@@H]1O[C@H](CO)[C@@H](O)[C@H]1O` was -100% (inactive); that for `O=C1NC(O)=NC1(c1ccccc1)c1ccccc1` was -100% (inactive). With `CN(C)CCC(c1ccc(Cl)cc1)c1ccccn1` (stereo not given), the “activity change, negative = inhibition” value is -100% (inactive). On the same count and under the same terms, with `CN=c1nc(-c2ccccc2)n(-c2ccccc2)s1` the figure was -100% (inactive); with `C#C[C@]1(O)CC[C@H]2[C@@H]3CCC4=Cc5oncc5CC4(C)[C@H]3CCC21C` (stereo not given in full), -100% (inactive).

Consider `COc1cc(C(O)CO)ccc1OS(=O)(=O)O` (stereo not given), for which the “activity change, negative = inhibition” value is -100% (inactive). Same read-out and setting: with `NC(=S)c1ccc[n+]([C@@H]2O[C@@H](COP(=O)([O-])OP(=O)(O)OC[C@H]3O[C@@H](n4cnc5c(N)ncnc54)[C@H](OP(=O)(O)O)[C@@H]3O)C(O)C2O)c1` (stereo not given in full) the figure was -100% (inactive); with `O=C(O)CC1CCCc2ccccc2C1O` (stereo not given), -100% (inactive); with `CCCCCCCC/C=C\CCCCCCCC(=O)NCCO`, -100% (inactive). Regarding `COc1cccc(OC)c1OCCNCC1COc2ccccc2O1` (stereo not given), the “activity change, negative = inhibition” value is -100% (inactive). As to `CCCC1(C)C(C#N)(C#N)C1(C#N)C#N`, the Potency is 2.33 µM (active).

On to `CCCCCCCCc1ccc(-c2ccc(C(=O)O)cc2)cc1`, for which the “activity change, negative = inhibition” value is -100% (inactive). Take `CN1CCc2ccccc2Cc2[nH]c3ccccc3c2CC1`: the “activity change, negative = inhibition” value was -100% (inactive).

As for `Nc1ncnc2c1c(I)cn2[C@@H]1C[C@H](N)[C@@H](O)[C@H]1O`, the “activity change, negative = inhibition” value was -10.6% (inactive).

`COc1ccccc1CNCCCCCCNCCCCCCCCNCCCCCCNCc1ccccc1OC`: the “activity change, negative = inhibition” value was -100% (inactive). On the same count and under the same terms, the value for `CC(N)C(=O)OC(C)(C)Cc1ccc(Cl)cc1` (stereo not given) was -100% (inactive); that for `CCOC(=O)N1CCN(/[N+]([O-])=N/Oc2ccc([N+](=O)[O-])cc2[N+](=O)[O-])CC1` was -100% (inactive); that for `CSc1nc(N)c2ncn([C@@H]3O[C@H](COP(=O)(O)OP(=O)(O)OP(=O)(O)O)[C@@H](O)[C@H]3O)c2n1` was -100% (inactive). On the same count and under the same terms, the value for `O=c1[nH]c2cc([N+](=O)[O-])c([N+](=O)[O-])cc2[nH]c1=O` was -100% (inactive).

On to `O=P(O)(O)C(Cl)(Cl)P(=O)(O)O`, for which the “activity change, negative = inhibition” value is -100% (inactive). For the compound `CC(C)CC(NP(=O)(O)O[C@@H]1O[C@@H](C)[C@H](O)[C@@H](O)[C@H]1O)C(=O)NC(Cc1c[nH]c2ccccc12)C(=O)O` (stereo not given in full), the “activity change, negative = inhibition” value is -100% (inactive). Regarding `NC(N)=NC(=O)c1nc(Cl)c(N2CCCCCC2)nc1N`, the “activity change, negative = inhibition” value is -100% (inactive). With `CCCN(CC1CC1)c1nc(C)nc(Nc2c(Cl)cc(Cl)cc2Cl)c1Cl`, the “activity change, negative = inhibition” value was -100% (inactive). As to `NCC1OC(O[C@H]2[C@H](O)[C@@H](OC3C(O)C(N)CC(N)C3OC3OC(CO)C(O)C(O)C3N)O[C@@H]2CO)C(N)C(O)C1O` (stereo not given in full), the “activity change, negative = inhibition” value was -100% (inactive). Consider `O=C(O)c1cc(=O)c2c(Cl)cc(Cl)cc2[nH]1`, for which the “activity change, negative = inhibition” value is -100% (inactive). On the same count and under the same terms, the value for `C[C@@H](CN1CCC(Cc2ccccc2)CC1)[C@@H](O)c1ccc(O)cc1` was -100% (inactive).
